Results: PubChem BioAssay AID1159580 (chemical genetic matrix, 2015)
“And” between values parts separate entries of the source, which are not always exact repeats. Identical values can stand only once. About 2,000 (36%) of roughly 5,500 compounds were called active. About 18% were inconclusive and are not listed. Cut-off read from the data, not from the text of the source: active = normalized growth mostly below about 0.91 (no sharp cut-off); inconclusive = no clear call, values can overlap the other calls; inactive = mostly above about 0.92. This is one part of the list.

Experiment: chemical genetic growth profiling, strain panel (AID 1159580);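 note: tested at 20 µM; growth read once vehicle control cultures reached saturation at 30 °C; 1 = growth at the plate median or of vehicle wells; lower values mean less growth of the strain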
Details: S. cerevisiae deletion strains, growth OD

Measured: normalized growth

NC(C(=O)O)C(O)C(=O)O (stereo not drawn)
inactive: locus YAL013W, strain DEP1, stronger effect = lower value 1.04 | locus YAL021C, strain ccr4, stronger effect = lower value 0.941 | locus YAL026C, strain drs2, stronger effect = lower value 0.998 | locus YAL030W, strain snc1, stronger effect = lower value 0.98 | locus YBL061C, strain skt5, stronger effect = lower value 0.996 | locus YBR009C, strain hhf1, stronger effect = lower value 0.955 | locus YBR021W, strain FUR4, stronger effect = lower value 0.993 | locus YBR023C, strain chs3, stronger effect = lower value 0.994 | locus YBR171W, strain sec66, stronger effect = lower value 0.997 | locus YBR229C, strain ROT2, stronger effect = lower value 1.01 | locus YBR231C, strain swc5, stronger effect = lower value 1.03 | locus YBR279W, strain paf1, stronger effect = lower value 0.993 | locus YCL011C, strain gbp2, stronger effect = lower value 0.98 | locus YCL016C, strain dcc1, stronger effect = lower value 0.978 | locus YCL029C, strain bik1, stronger effect = lower value 1.03 | locus YCL061C, strain MRC1, stronger effect = lower value 1 | locus YCL069W, strain vba3, stronger effect = lower value 0.991 | locus YCR088W, strain abp1, stronger effect = lower value 1 | locus YDL005C, strain med2, stronger effect = lower value 0.982 | locus YDL035C, strain GPR1, stronger effect = lower value 1.02 | locus YDL040C, strain nat1, stronger effect = lower value 0.996 | locus YDL074C, strain BRE1, stronger effect = lower value 1.02 | locus YDL101C, strain DUN1, stronger effect = lower value 1.02 | locus YDL134C, strain PPH21, stronger effect = lower value 1.01 | locus YDL185W, strain tfp1, stronger effect = lower value 1.02 | locus YDL192W, strain arf1, stronger effect = lower value 1.02 | locus YDR001C, strain nth1, stronger effect = lower value 0.97 | locus YDR069C, strain doa4, stronger effect = lower value 0.969 | locus YDR101C, strain arx1, stronger effect = lower value 1.04 | locus YDR137W, strain rgp1, stronger effect = lower value 0.982 | locus YDR159W, strain sac3, stronger effect = lower value 1.05 | locus YDR162C, strain NBP2, stronger effect = lower value 1.04 | locus YDR195W, strain ref2 0.973 | locus YDR297W, strain sur2, stronger effect = lower value 0.994 | locus YDR318W, strain mcm21, stronger effect = lower value 1.01 | locus YDR334W, strain swr1, stronger effect = lower value 0.983 | locus YDR335W, strain msn5, stronger effect = lower value 0.986 | locus YDR388W, stronger effect = lower value 1.02 | locus YDR392W, strain spt3, stronger effect = lower value 0.91 | locus YDR502C, strain sam2, stronger effect = lower value 1.03 | locus YEL003W, strain gim4, stronger effect = lower value 0.999 | locus YEL037C, strain rad23, stronger effect = lower value 0.983 | locus YEL061C, strain CIN8 (second series), stronger effect = lower value 0.99 | locus YEL061C, strain CIN8, stronger effect = lower value 1.01 | locus YER015W, strain faa2, stronger effect = lower value 0.997 | locus YER016W, strain bim1, stronger effect = lower value 0.991 | locus YER110C, stronger effect = lower value 1.03 | locus YER111C, strain swi4, stronger effect = lower value 0.994 | locus YER155C, strain BEM2 (second series), stronger effect = lower value 1.03 | locus YER155C, strain BEM2, stronger effect = lower value 0.983 | locus YER167W, strain BCK2, stronger effect = lower value 1.01 | locus YFR010W, strain ubp6, stronger effect = lower value 0.986 | locus YGL078C, strain dbp3, stronger effect = lower value 1.02 | locus YGL086W, strain mad1, stronger effect = lower value 1 | locus YGL167C, strain pmr1, stronger effect = lower value 0.969 | locus YGL173C, strain kem1, stronger effect = lower value 0.999 | locus YGL227W, strain vid30, stronger effect = lower value 0.997 | locus YGL240W, strain doc1, stronger effect = lower value 1 | locus YGL248W, strain PDE1, stronger effect = lower value 1.02 | locus YGL253W, strain hxk2, stronger effect = lower value 1.02 | locus YGR078C, strain PAC10, stronger effect = lower value 1.02 | locus YGR135W, strain pre9, stronger effect = lower value 1.01 | locus YGR252W, strain gcn5, stronger effect = lower value 0.999 | locus YHR013C, strain ard1, stronger effect = lower value 0.969 | locus YHR027C, strain rpn1, stronger effect = lower value 0.991 | locus YHR030C, strain SLT2, stronger effect = lower value 1 and 1.03 | locus YHR079C, strain IRE1 (second series), stronger effect = lower value 1.02 | locus YHR079C, strain IRE1, stronger effect = lower value 1.03 | locus YHR094C, strain hxt1, stronger effect = lower value 1.02 | locus YHR129C, strain ARP1, stronger effect = lower value 1.01 | locus YHR142W, strain chs7, stronger effect = lower value 0.983 | locus YHR200W, strain rpn10, stronger effect = lower value 1.02 | locus YIL066C, strain RNR3, stronger effect = lower value 1.02 | locus YIL073C, strain SPO22, stronger effect = lower value 1.09 | locus YIL125W, strain kgd1, stronger effect = lower value 1.01 | locus YIR030C, strain dcg1, stronger effect = lower value 1.02 | locus YJL092W, strain hpr5, stronger effect = lower value 0.986 | locus YJL095W, strain BCK1 (second series), stronger effect = lower value 0.993 | locus YJL095W, strain BCK1, stronger effect = lower value 1.03 and 1.06 | locus YJL115W, strain asf1, stronger effect = lower value 0.965 | locus YJL129C, strain trk1, stronger effect = lower value 1.02 | locus YJL134W, strain LCB3, stronger effect = lower value 1.01 | locus YJL154C, strain vps35, stronger effect = lower value 0.987 | locus YJL164C, strain tpk1, stronger effect = lower value 0.96 | locus YJL166W, strain qcr8, stronger effect = lower value 0.988 | locus YJL168C, strain set2, stronger effect = lower value 1.01 | locus YJL187C, strain SWE1 (second series), stronger effect = lower value 1.03 | locus YJR043C, strain POL32, stronger effect = lower value 1.02
